In all, about 290,000 compounds went through this assay and about 3,000 (1%) were called active. Cut-off read from the data, not from the text of the source: active = inhibition mostly above about 36% (no sharp cut-off); inactive = mostly below about 34%. The entries come from a sample that favours actives as a whole.
Test: inhibition of NOD1-driven NF-kB reporter – cell-based, luminescence, uHTS, primary screen (AID 1578);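 note: HEK-293T reporter cells stimulated with the NOD1 agonist gamma-tri-DAP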
Settings: NOD1-driven NF-kB luciferase reporter cells, at 4 µM, stronger effect = higher value

| Compound | inhibition |
| --- | --- |
| O=C(O)c1ccc(N/N=C/c2ccc(-c3ccccc3)cc2)cc1 | -27% (inactive) |
| O=C(N/N=C/c1ccc(OC(F)F)cc1)c1ccc(CSc2nc3ccccc3[nH]2)cc1 | -27.9% (inactive) |
| CC(c1ccco1)N(C(=O)C12CC3CC(CC(C3)C1)C2)c1ccccn1 (configuration not stated) | 17.1% (inactive) |
| O=[N+]([O-])c1ccc(Sc2cccc[n+]2[O-])c2nonc12 | 106% (active) |
| c1ccc(Oc2cnc3ccccc3n2)cc1 | 13.1% (inactive) |
| CCCc1nc(NCCO)c(C#N)c2c1CCCC2 | 17.9% (inactive) |
| CC1=CC(C)(C)N2C(=O)C3(C(C#N)=C(N)OC4=C3C(=O)CC(C)(C)C4)c3cc(C)cc1c32 (configuration not stated) | 13.2% (inactive) |
| CS(=O)(=O)N(CC(=O)NCC1CCCO1)c1cccc([N+](=O)[O-])c1 (configuration not stated) | -15% (inactive) |
| Cc1ccc(NC(=O)Nc2cccc(C)n2)cc1 | -12.5% (inactive) |
| COc1ccccc1N(C(=O)c1ccco1)C(C(=O)NC1CCCC1)c1ccc(N2CCOCC2)cc1 (configuration not stated) | 37.6% (inactive) |
| O=C(CCCN1C(=O)S/C(=C/C=C/c2ccccc2)C1=O)Nc1ccc(C(=O)O)cc1 | -38% (inactive) |
| COc1ccc(N/N=C(\C#N)C(N)=O)cc1 | -41.5% (inactive) |
| O=C(Cn1[nH]c(=O)c2ccccc2c1=O)Nc1cccc(S(=O)(=O)N2CCCCCC2)c1 | 55% (active) |
| Cc1ccc(Cn2nnc3c(=O)n(Cc4cc(C)ccc4C)cnc32)cc1 | -9.7% (inactive) |
| COc1cccc(NC(=O)CC(=O)c2ccc([N+](=O)[O-])cc2)c1 | -3.4% (inactive) |
| CCOC(=O)N1CCC(NCCNC(=O)c2ccccc2Cl)CC1 | 9.8% (inactive) |
| CCc1ccc(NC(=O)c2cc(CC(C)C)on2)cc1 | -39.3% (inactive) |
| CSCc1cc(N2CCOCC2)nc(SCc2ccc(Cl)c(Cl)c2)n1 | -11.4% (inactive) |
| O=[N+]([O-])c1cccc(NC(=S)Nc2nc(-c3ccccc3Cl)cs2)c1 | 88.1% (active) |
| Cc1cc(-c2ccc(C(C)C)c(S(=O)(=O)N3CCN(c4ccccc4)CC3)c2)on1 | 0% (inactive) |
| Cc1ccc(NC(=O)CN(C)CC(=O)Nc2c(C)cccc2C)c(Br)c1 | -5.8% (inactive) |
| O=C(NC(CC(=O)N1CCN(c2ccc([N+](=O)[O-])cc2)CC1)c1ccccc1)c1ccccc1Cl (configuration not stated) | -5.6% (inactive) |
| CCN(CC)S(=O)(=O)c1ccc2oc(C(=O)NCCCN3CCOCC3)c(C)c2c1 | -9.1% (inactive) |
| Fc1ccc2c(c1)C(c1ccncc1)=NNC(c1ccccc1)=N2 | 16% (inactive) |
| Cc1ccc(C(C)C)c(OCCNC(=O)c2ccccc2O)c1 | -22.6% (inactive) |

| Compound | inhibition |
| --- | --- |
| CCNc1oc(/C=C/c2ccc(OCC)cc2)nc1C#N | 64.9% (active) |
| Cn1c(-c2ccccc2)cnc1SCC(=O)N1CCCCC1 | 32% (active) |
| Cc1cc(-c2ccc(C)c(S(=O)(=O)NCCCN3CCN(c4ccccc4)CC3)c2)on1 | 17.3% (inactive) |
| COc1ccc(CC(=O)Nc2ccc(OC)nc2)cc1 | -29.9% (inactive) |
| CCOC(=O)CNC(=O)CSc1nnc(NC(=O)c2ccc(S(=O)(=O)N3CCOCC3)cc2)s1 | -3.6% (inactive) |
| Cc1ccc(-n2c(SCC(=O)Nc3ncc(Cl)cc3Cl)nc3ccccc32)cc1 | 59.3% (inactive) |
| COc1ccc(/C=C/c2c(-c3ccc(OC)cc3)oc3ccc(-c4ccc(OC)cc4)cc23)cc1 | -16.5% (inactive) |
| O=C(CSc1nnc(NC2CCCCC2)s1)Nc1ccc2c(c1)C(=O)c1ccccc1C2=O | -43.3% (inactive) |
| CCCc1cc(C(=O)Nc2cc(C)nn2-c2ccccc2)no1 | 9.1% (inactive) |
| COc1cc(C=Nc2cccc(C)c2)c(O)c([N+](=O)[O-])c1 | -20.1% (inactive) |
| C=C(C)CN(CC)c1nc(N)c2c(N)nc3c(c2c1C#N)CC(=O)N3C12CC3CC(CC(C3)C1)C2 | -11.3% (inactive) |
| Cc1c(O)nc(SCC(=O)Nc2nccs2)n(-c2ccccc2F)c1=O | -42.1% (inactive) |
| CCCCCc1c(C)c(C#N)c2nc3ccccc3n2c1-n1ccnc1C | 15.8% (inactive) |
| COc1ccc(-c2noc(CCC(=O)NCCc3ccccc3)n2)cc1OC | -7.8% (inactive) |
| COc1ccc(C(=O)NNC(=O)CN2CCC(n3nnc4cc(C)ccc43)CC2)cc1 | -14.9% (inactive) |
| CN(C)CCCNc1ncnc2scc(-c3ccccc3)c12 | -40.3% (inactive) |
| c1ccc(-c2ccc(-c3nc(-c4ccccn4)no3)cc2)cc1 | 99.9% (active) |
| CN(C)S(=O)(=O)c1cccc(NC(=S)N/N=C/c2cc(Br)ccc2O)c1 | -11.2% (inactive) |
| CCOC(=O)c1c(NC(=O)CSc2nnc(C)c(=O)[nH]2)sc(C)c1C | 17.3% (inactive) |
| COc1ccc(NC(=O)CSc2nnc(CN3CCOCC3)n2C)cc1Cl | -15% (inactive) |
| CN1CCN(C(=O)c2ccc(CSc3ccc(Cl)cc3)cc2)CC1 | -13.5% (inactive) |
| Cn1c(SCC(=O)NCCc2ccccc2)nnc1C1CCCCC1 | -6.8% (inactive) |
| CCOc1cc2c(cc1OC)C(c1cccc([N+](=O)[O-])c1)NCC2 (configuration not stated) | -31.3% (inactive) |
| NS(=O)(=O)c1cccc(NC(=O)COC(=O)CCSc2ccccc2)c1 | -26.8% (inactive) |
| COC(=O)C1CCN(C(=O)/C(C)=C\c2ccccc2)CC1 | -32.2% (inactive) |

| Compound | inhibition |
| --- | --- |
| Cc1nn2c3ccccc3n(CC(=O)c3cccs3)c2nc1=O | 19.3% (inactive) |
| O=S(=O)(c1ccc(Cl)s1)N1CCN(c2ncccn2)CC1 | -11.8% (inactive) |
| COc1cccc(/C=C2\SC(=S)N(CCCC(=O)N3CCCCC3)C2=O)c1 | 0% (inactive) |
| Cc1cccc(-n2ncc3c2CCCC3NC(=O)C2CCOCC2)c1C (configuration not stated) | 9.8% (inactive) |
| CCOC(=O)c1cccc(NC(=O)Nc2ccc(OCC)cc2)c1 | -13.8% (inactive) |
| N=C1/C(=C/c2cccs2)C(=O)N=C2SN=C(SCc3ccccc3)N12 | 80.4% (active) |
| Cc1ccc(-c2nc3[nH]c(=O)cc(NC(=O)c4cccs4)n3n2)cc1 | -1.6% (inactive) |
| Cc1cccc(C)c1NC(=O)C1C2C=CC(C2)C1C(=O)O (configuration not stated) | -40.2% (inactive) |
| Cn1ncc(N=Cc2ccccc2)c1C(N)=O | -13.3% (inactive) |
| COc1ccc2c(c1)N(C)/C(=C/c1cccc[n+]1C)S2 | 2.2% (inactive) |
| Oc1ccc(/C=N\Nc2nncc(-c3ccccc3)n2)cc1 | 59.3% (active) |
| O=C(Nc1ccccc1)c1cc2ccc3ccccc3c2s1 | -10.5% (inactive) |
| O=C(O)CSc1ncnc2sc(-c3ccccc3)cc12 | -16.7% (inactive) |
| COc1ccc(S(=O)(=O)n2c([N+](=O)[O-])cnc2C)cc1OC | -2.3% (inactive) |
| Cc1cc(OCCCCn2ccnc2)cc(C)c1Cl | -18.7% (inactive) |
| CC(C)c1nnc(NC(=O)c2ccc3c(c2)OCO3)s1 | 62.9% (active) |
| O=C(NNC(=O)c1ccccn1)c1cccc([N+](=O)[O-])c1 | -43.1% (inactive) |
| O=c1c2nnn(-c3cccc(F)c3)c2ncn1Cc1ccccn1 | -4.3% (inactive) |
| COc1ccc(CNC(=O)C(c2cccs2)N(Cc2ccco2)C(=O)Cc2cccs2)cc1 (configuration not stated) | 23.3% (inactive) |
| CCOC(=O)N1CCN(S(=O)(=O)/C=C/c2ccccc2)CC1 | 9.2% (inactive) |
| CCc1oc2ccccc2c1C(=O)c1cc(Br)c(O)c(Br)c1 | 87.3% (active) |
| CC(C)c1cccc(C(C)C)c1NC(=O)CCl | 68.4% (active) |
| CC(C)(C)OC(=O)CNC(=O)c1nc[nH]c1C(=O)NCc1ccc(CNC(=O)OC(C)(C)C)cc1 | -14.2% (inactive) |
| Cc1cc(OCc2ccc(C(=O)n3cccn3)o2)ccc1Cl | -24.5% (inactive) |
| COC(=O)c1sccc1NC(=O)CSc1ccccc1NS(=O)(=O)c1ccccc1Cl | 5.3% (inactive) |

| Compound | inhibition |
| --- | --- |
| COC(=O)c1ccc(CN2C(=O)NC3(CCC(C)CC3)C2=O)cc1 (configuration not stated) | -51.8% (inactive) |
| COc1ccc2oc(C(=O)NCc3cc(OC)c(OC)cc3OC)c(C)c2c1 | 17.1% (inactive) |
| CCOC(=O)[C@@H]1[C@H]2COc3cc(OC)ccc3[C@@H]2N2C(=O)N(c3ccc(Br)cc3)C(=O)[C@@]12C | -23.3% (inactive) |
| CCn1c2ccccc2c2cc(/C=N/NC(=O)c3cc(O)cc(O)c3)ccc21 | 58.8% (active) |
| O=C(c1ccc(F)cc1)N1CCN(c2ccc([N+](=O)[O-])c(N3CCOCC3)c2)CC1 | -17.8% (inactive) |
| O=C(COc1ccc2ccc(=O)oc2c1)Nc1ccc(CCO)cc1 | -6% (inactive) |
| CCOC(=O)N1CCC(NC(=S)Nc2ccc3nc(N4CCN(C)CC4)cc(C)c3c2)CC1 | 3.9% (inactive) |
| COc1ccc(-c2csc(/C(C#N)=C\c3ccc(OC)c([N+](=O)[O-])c3)n2)cc1 | -19.7% (inactive) |
| CCOC(=O)/C(C#N)=C/c1c(N2CCCCCC2)nc2ccccn2c1=O | 0.9% (inactive) |
| Cc1ccc(S(=O)(=O)NC(=NC(C)C)c2ccccc2)cc1 | -28.2% (inactive) |
| Cc1ccccc1-c1cn(-c2ccccc2)c(=S)[nH]1 | -24.2% (inactive) |
| COc1ccc(C(=O)/C(C#N)=N/Nc2ccc([N+](=O)[O-])cc2)cc1 | 82.5% (active) |
| C#CCn1cc(/C=N/NC(=O)c2cc3ccccc3o2)c2ccccc21 | -7.9% (inactive) |
| CSc1nc2c(c(=O)[nH]1)CCCC2 | -21.3% (inactive) |
| CCC(=O)NC(c1cccs1)c1cc(Cl)c2cccnc2c1O (configuration not stated) | 32.2% (inactive) |
| Cc1cc(C)n(C(=O)/C(C#N)=N\Nc2ccccc2[N+](=O)[O-])n1 | -30.2% (inactive) |
| CN(C)S(=O)(=O)c1ccc(N2CCCC2)c(C(=O)Nc2ccccc2N2CCOCC2)c1 | -0.9% (inactive) |
| Cc1cc(=O)[nH]c(SCC(=O)Nc2ccc(F)cc2)c1C#N | -21.3% (inactive) |
| Cc1ccc(NC(=O)CSc2ncnc3ccccc23)cc1S(=O)(=O)N1CCCCCC1 | 31.7% (inactive) |
| O=C(O)CSCC(=O)N1CCc2c([nH]c3ccccc23)C1C(F)(F)F (configuration not stated) | -8.5% (inactive) |
| CCOC(=O)C1=C(C)NC(=O)NC1c1cc2c(cc1Br)OCO2 (configuration not stated) | -20.8% (inactive) |
| CC1C(=NO)C(C)C(c2ccc(N(C)C)cc2)NC1c1ccc(N(C)C)cc1 (configuration not stated) | 4% (inactive) |
